Screening data deposited in PubChem by The Scripps Research Institute Molecular Screening Center.
TbREL1 primary – TbREL1 inhibition, primary screen; TbREL1 RNA ligation, FRET fluorescence; inhibition, % at 9.66 µM; P86926; hit rate 0.49% among 89,000;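 active = inhibition above the mean inhibition across all screened compounds plus 3 SD, cut at about 11% in these data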;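 also: 0% = plate median of test wells and 100% = NSC42067 control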
Target sequence (P86926 whole entry, looked up): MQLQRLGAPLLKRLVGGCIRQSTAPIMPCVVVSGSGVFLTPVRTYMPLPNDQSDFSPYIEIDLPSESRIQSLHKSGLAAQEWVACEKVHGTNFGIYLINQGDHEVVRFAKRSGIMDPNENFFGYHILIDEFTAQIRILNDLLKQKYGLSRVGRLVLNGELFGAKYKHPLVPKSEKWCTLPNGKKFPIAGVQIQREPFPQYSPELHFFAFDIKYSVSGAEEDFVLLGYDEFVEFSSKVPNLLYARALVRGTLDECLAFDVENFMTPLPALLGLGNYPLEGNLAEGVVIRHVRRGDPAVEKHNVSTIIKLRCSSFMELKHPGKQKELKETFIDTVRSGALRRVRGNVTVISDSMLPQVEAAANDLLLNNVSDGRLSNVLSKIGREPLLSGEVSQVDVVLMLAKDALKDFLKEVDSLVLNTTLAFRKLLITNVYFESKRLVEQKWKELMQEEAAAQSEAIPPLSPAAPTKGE
* marks the source's active call; other numbers are inactive results. The sample as a whole holds a higher share of hits than the screen did.

SMILES	TbREL1 primary
Cc1ccc(-n2c(SCC(=O)Nc3ccc(S(=O)(=O)Nc4nccs4)cc3)nnc2-c2cccs2)cc1	-5
COc1ccc(-n2c(SCc3cccc4ccccc34)nnc2-c2ccccc2)cc1	4
COc1ccccc1CNC(=O)COC(=O)CC1CC2CCC1C2 (configuration not stated)	5
Cc1cc(-c2n[nH]c(=S)n2N=Cc2cccc(OCc3ccccc3)c2)n[nH]1	-3
CCCCCCCCN1C(=O)[C@@H](CC(=O)NCc2ccc(C)o2)C[C@@]2(C(=O)OC)C1=C[C@H](C(C)C)O[C@@H]2C1CC1	-4
CN1C2=N[C@H](c3ccc(Br)cc3)CC(=O)N2/C(=C\c2ccccc2)[C@@H]1c1ccccc1	-6
COCCN=c1scc(-c2ccco2)n1/N=C/c1ccc(O)c(O)c1O	9
COc1ccc(CN(C)CCc2ccccn2)c(OC)c1OC	18*
COc1ccc(NC(=O)CC2C(=O)N(c3ccc(OC)cc3)C(=O)N2C(C)C)cc1 (configuration not stated)	2
Cc1ccc(-n2c(SC/C=C/c3ccccc3)nnc2-c2ccco2)cc1	0
O=C(Nc1cccc(F)c1)c1ccc(S(=O)(=O)N2CCOCC2)cc1	-2
O=C(Nc1ccccc1)N1CCN(CCc2ccccc2)CC1	-3
O=C(O)c1ccccc1-c1ccccc1C(=O)Nc1cccc(Br)c1	11*
COC(=O)C1=C(C)N(Cc2ccccc2)C(=S)NC1c1cccc(OC)c1 (configuration not stated)	-5
Cc1onc(-c2ccccc2)c1C(=O)N(C)CCc1ccccn1	-1
Cc1ccc2c(c1)-c1c(cnn1CC(=O)NCCc1ccc(O)cc1)CO2	-1
Nn1c(SCc2cccc3ccccc23)nnc1-c1n[nH]c2c1CCC2	-2
COC(=O)[C@@H]1[C@H](O[Si](C)(C)C(C)(C)C)[C@H]2O[C@H]2C[C@H]1S(=O)(=O)c1ccccc1	3
COc1ccc(-c2nnc(SCC(=O)NN=C/C=C\c3ccco3)n2-c2ccc(OC)cc2)cc1	-3
C=CC[C@@H](Cc1ccc(F)cc1)C(=O)OC[C@@H]1CCCN1C(=O)[C@H](CC=C)CC(=O)N[C@H](CO)Cc1ccccc1	23*
O=C(Nc1ccccc1)Nc1c(-c2ccc(F)cc2)nc2ncccn12	-1
Nc1ccc2oc(=O)c3ccccc3c2c1	-2
O=S(=O)(O)c1cc(O)c2cc(Nc3ccccc3)ccc2c1	14*
COc1ccc2c(c1)CCCN2C(=O)C1CCCN(S(=O)(=O)c2cccs2)C1 (configuration not stated)	-3
COC(=O)[C@]12C[C@H](CC(=O)NCCc3ccccc3OC)C(=O)N(Cc3ccco3)C1=C[C@H](C1CCCC1)O[C@@H]2C	-5
SMILES	TbREL1 primary
CO[C@H]([C@H](C)/C=C/N(C)C=O)[C@@H](C)C(=O)CC[C@H](C)[C@H](O)[C@H](C)[C@H]1OC(=O)/C=C/C(C)=C/C[C@H](O)C[C@@H]2C=CC[C@@H](C[C@H](OC)[C@@H](CO)[C@@H](OC)C[C@@H](OC)[C@@H]1C)O2	-4
C=CCN1C(=O)[C@H](CC(=O)NCCCOCCCC)[C@@]2(C(=O)OCC)CCCC=C12	-7
O=C(NCc1ccc(C(=O)N2CCCN(Cc3ccccc3)CC2)cc1)c1cccc(Br)c1	0
CCc1ccccc1CNC(=O)C1CCC(CNS(=O)(=O)c2cccc3cccnc23)CC1 (configuration not stated)	-1
CC(C)NC(=O)Cn1c(-c2cncs2)nc2ccccc21	0
O=C(Nc1ccc(F)cc1)OCc1cn(Cc2ccc(F)c(F)c2)nn1	-2
COC(=O)[C@H](Cc1ccccc1)NP(=O)(OC)[C@@H](C)NC(=O)OCc1ccccc1 (some centres not stated)	-2
O=C(CN1CCCc2ccccc21)NCc1ccc(Cl)cc1	3
CCCC[C@H](C(=O)N(C)c1cccc(OC)c1)[C@@H](O)c1ccc2ccccc2c1	0
COc1cccc(NC(=O)CSc2cccc[n+]2[O-])c1	2
O=C(O)c1cc(N2N=C(C(F)(F)F)/C(=C/C=C/c3ccco3)C2=O)ccc1Cl	98*
C=CCN1C(=O)[C@H](CC(=O)N2CCN(C(=O)C3CC3)CC2)[C@@]2(C(=O)OCC)CCCC=C12	-1
CCCCNC(=O)N1CCC(c2nc3ccc(Cl)cc3[nH]2)CC1	0
CCn1c(SCc2ccc(C(C)(C)C)cc2)nnc1-c1ccc(C(C)(C)C)cc1	0
CCOc1ccc(-n2c(SCC(=O)NN=Cc3ccc(C(=O)O)cc3)nnc2-c2cccnc2)cc1	-1
Cc1ccc(OCc2nnc(SCC(=O)Nc3ccc(OCc4ccccc4)cc3)n2-c2ccc(Cl)cc2)cc1	-4
O=C1c2sc3nc4n(c(=O)c3c2CCC1Br)CCCCC4 (configuration not stated)	16*
CCCCN(C)C(=O)c1cn(C(C)c2ccccc2)nn1 (configuration not stated)	0
CCOc1ccc(C(=O)CSc2nnc(SCc3ccc(Cl)cc3)s2)cc1	0
C[C@H]1[C@@H](NC(=O)C2CCOC2)CC[C@@]23CCCN2C(=O)CCC[C@@H]13 (some centres not stated)	6
COCCN(C(=O)COC(=O)c1cc2c(s1)CCC2)c1c(N)n(Cc2ccccc2)c(=O)[nH]c1=O	27*
COc1ccc(/C=C/C(=O)NC2=NCCS2)c(OC)c1	5
CCCCC[C@H](C)N1C[C@@H](COCc2ccccc2)Oc2cc(N3CC[C@@H](O)C3)ccc2S1(=O)=O	2
CCc1ccc(Cn2c(=O)n(Cc3ccc(C(=O)NCCCOC)cc3)c(=O)c3ccccc32)cc1	5
CCCCCCCCCn1cc(C(C)=O)c(=O)[nH]c1=O	19*
SMILES	TbREL1 primary
COc1cccc(CNC(=O)[C@H]2CCCN2C(=O)[C@H]2CCCN2S(=O)(=O)c2cccc(C)c2)c1	-5
CC(C)CC(=O)NN1CCCCC1	1
C=CCn1c(SCC(=O)Nc2ccccc2OCC)nnc1-c1ccc(C(C)(C)C)cc1	-3
COc1ccc(CN(CCN2CCOCC2)C(=O)c2ccc(F)cc2Cl)cc1OC	1
Cc1ccc(-n2c(SCC(=O)N/N=C/C=C\c3ccco3)nnc2-c2ccccc2)cc1	-6
COC[C@H]1CCCN1c1cccc2c1S(=O)(=O)N1CC[C@@H](C1)O2	-1
CC(=O)OC12CCCN(C1)/C(=C/c1cccc(Cl)c1)C2 (configuration not stated)	5
COc1cccc(C(=O)NCCCNC(=O)c2ccco2)c1	5
CCC[C@H]1OC(=O)[C@@H]2CCCN2C(=O)[C@H]([C@H](C)Cc2ccccc2)NC(=O)[C@@H]2CCCN2C(=O)[C@@H]2CCCN2C(=O)[C@H](C(C)C)OC(=O)[C@@H]2CCCN2C(=O)[C@H](C(C)C)NC(=O)C1(C)C	10
CN(C)CCCNC(=O)C[C@@H]1CC[C@@H]2[C@H](COc3ccc(NC(=O)c4cccc(F)c4)cc3C(=O)N2C)O1	-1
O=C(O)CC(C(=O)O)N1C(=O)/C(=C/c2ccc(-c3nc4ccccc4s3)o2)SC1=S (configuration not stated)	84*
Cc1occc1C(=O)N/N=C/C(Br)=C/c1ccccc1	11*
Nc1scn[n+]1Cc1cccc2cccnc12	2
CCCC(=O)N1CCC(NS(=O)(=O)c2ccc3c(c2)CCN3C(C)=O)CC1	3
COc1ccc2c(CCN3C(=O)c4ccccc4C3=O)c(-c3c(CCN4C(=O)c5ccccc5C4=O)c4ccccc4n3C(=O)OC(C)(C)C)[nH]c2c1	4
Cc1ccc(CNCCC2=CCCCC2)cc1	11*
COc1ccc(OC)c(S(=O)(=O)Nc2ccc(C(=O)Nc3cc(C)on3)cc2)c1	5
CCC[C@H]1[C@@H](OC(=O)NCc2ccc(Cl)cc2)CC[C@@]23CCCN2C(=O)CCC[C@@H]13	-3
